Measured values published in PubChem BioAssay AID1159580 (chemical genetic matrix, 2015).
Out of some 5,500 compounds screened, about 2,000 (36%) were called active. Not shown: some 18% with an inconclusive outcome. Rule as the data show it: active = normalized growth mostly below about 0.91 (no sharp cut-off); inconclusive = no clear call, values can overlap the other calls; inactive = mostly above about 0.92. Some of the results follow.

Assay: chemical genetic growth profiling, strain panel (AID 1159580);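 also: tested at 20 µM; growth read once vehicle control cultures reached saturation at 30 °C; 1 = growth at the plate median or of vehicle wells; lower values mean less growth of the strain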
Conditions: S. cerevisiae deletion strains, growth OD

Measured: normalized growth

C[C@]12C=CC(=O)C=C1CCC1C2[C@@H](O)C[C@@]2(C)C1CC[C@]2(O)C(=O)COC(=O)CCC(=O)O (stereo partly drawn)
inactive: locus YHR030C, strain SLT2, active compounds read low 0.969 | locus YHR079C, strain IRE1, active compounds read low 0.968 | locus YJL095W, strain BCK1, active compounds read low 1 | locus YJR066W, strain TOR1, active compounds read low 0.931 | locus YLR113W, strain HOG1, active compounds read low 1 | locus YNL183C, strain NPR1, active compounds read low 0.931 | locus YOR231W, strain MKK1, active compounds read low 0.979 | locus YPL256C, strain CLN2, active compounds read low 0.963
